The source of these data is paper PMC5540273 (PLoS ONE, 2017).

The structures appear in SMILES notation.
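Further: KINOMEscan kinase panel screen.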

The test system of one assay is EPHA3. The settings on record: concentration: 1 μM, replicates: in singlicate; n = 1.
With `COc1cc(Nc2nccc(N3CCC(NC(=O)C4COc5ccccc5O4)C3)n2)cc(OC)c1OC` (centres unmarked) [GSK1379761], the “%Inh” value came out at 1%.
Consider `COc1cccc(-n2cnc3c(N)ncnc32)c1` [SKF-97416], for which the “%Inh” value came to 4%.
As for `CC(C)(C)c1ccc(C(=O)Nc2cn3cc(-c4ccccc4)ccc3n2)cc1`, the “%Inh” value was 6%.
With `COc1ccc(-c2coc3ccc(-c4nnc(SCc5cccc(C#N)c5)o4)cc23)cc1`, the “%Inh” value was 2%.
The same measure, in the same setting: the same measure for `OCCCNc1nccc(-c2c(-c3cccc(C(F)(F)F)c3)nn3cc(C(F)(F)F)ccc23)n1` [GW630813]: 5%; for `COC(=O)c1c(-c2ccccc2)c2cc(Br)ccc2c(=O)n1Cc1ccc(S(C)(=O)=O)cc1`: 0%.
In the case of `Cc1cc(Nc2nc(-c3cccc(C)n3)nc3ccccc23)ccn1` [GW872411], the “%Inh” value is 18%.
Same read-out and setting: as for `Nc1ncnc2c1ncn2-c1ccc(Cl)cc1` [AH2635], the figure is 0%.
Regarding `CN(C)c1cc(-c2ccc3c(N)n[nH]c3c2)nc(N)n1` [GSK2219329], the “%Inh” value was 4%.
With `COc1ccc(-c2cc3c(C)nc(N)nc3n([C@H]3CC[C@H](OCCO)CC3)c2=O)cn1`, the “%Inh” value was 0%.
Turning to `O=C(NCc1cccs1)c1cc(C(=O)c2c(Cl)cccc2Cl)c[nH]1` [GW823670], the “%Inh” value was 1%.
`COc1cc2ncn(-c3cc(OCc4ccncc4Br)c(C(N)=O)s3)c2cc1OC` [GW854278]: the “%Inh” value amounted to 21%.
In the case of `Cc1nnc(-c2ccc(C)c(-c3ccc(C(=O)O)cc3)c2)o1` [GW608005], the “%Inh” value came out at 0%.
For the compound `Cc1nc(N(C)[C@H]2CN(C(=O)CC#N)CC[C@H]2C)c2cc[nH]c2n1`, the “%Inh” value worked out at 28%.
With `O=C1NC(=O)C(c2ccccc2)=C1Nc1cccc(O)c1` [SB-390534], the “%Inh” value turned out to be 8%.
Consider `COc1ccc(Nc2nccc(N3CCC(NS(=O)(=O)c4ccc(NC(C)=O)cc4)C3)n2)cc1` (centres unmarked) [GSK1379729], for which the “%Inh” value worked out at 0%.
With `COC(=O)c1c(-c2ccccc2)c2cc(Br)ccc2c(=O)n1Cc1ccc(NC(=O)CCC(=O)O)cc1`, the “%Inh” value is given as 4%.
As to `Cl.NS(=O)(=O)c1cccc(Nc2cc(-c3ccc(F)cc3)n[nH]2)c1` [GW824645], the “%Inh” value is 0%.
Take `Fc1cccc(CSc2nnc(-c3ccc4c(c3)CCO4)o2)c1`: the “%Inh” value is recorded as 13%.
On to `Cl.c1ccc(Cn2cnc3cc(Nc4ncnc5ccccc45)ccc32)cc1` [GW272142], for which the “%Inh” value is reported as 0%.
Regarding `CN1C(=O)C(Nc2cc(Cl)c(O)c(Cl)c2)=C(c2ccc(Cl)cc2)C1=O` [SB-404321], the “%Inh” value worked out at 4%.
With `COc1cc(OC)cc(-c2cc3cnc(N)nc3nc2NC(=O)NC(C)(C)C)c1`, the “%Inh” value was 0%.
`Nc1ncnc2c1ncn2-c1cccc2ccccc12` [SKF-97184]: the “%Inh” value was 0%.
As to `COc1cccc(C2=C(N(C)c3ccccc3)C(=O)NC2=O)c1` [SB-334865], the “%Inh” value is on record as 0%.
`Cc1ccc(Oc2ccc(Nc3ncnc4cc[nH]c34)cc2C)cn1`: the “%Inh” value is recorded as 3%.
As for `CN1C(=O)C(Nc2ccccc2)=C(c2ccccc2)C1=O` [SB-300079], the “%Inh” value came to 0%.
For the compound `CCc1nc(-c2cccc(C)c2)c(-c2ccncc2)s1`, the “%Inh” value stood at 4%.
With `Cc1cccc(-c2nc(Nc3ccc4c(cnn4C)c3)c3ccccc3n2)n1` [GW876731], the “%Inh” value came out at 0%.
With `Nc1n[nH]c2nnc(-c3ccccc3)c(-c3ccccc3)c12` [GW554060], the “%Inh” value turned out to be 0%.
Regarding `CCS(=O)c1ccc(-c2coc3ccc(-c4nnc(C)o4)cc23)cc1` (centres unmarked), the “%Inh” value came to 4%.
Take `COc1ccc(CNC(=O)NC2CCN(c3ccnc(Nc4ccc(F)cc4)n3)C2)cc1` (centres unmarked) [GSK1379706]: the “%Inh” value worked out at 17%.
On the same count and under the same terms, the same measure for `COc1ccc(-n2cnc3c(N)ncnc32)cc1` [SKF-97236]: 0%.
As for `COc1ccc(-c2cc3c(C)nc(N)nc3n([C@H]3CC[C@H](O)CC3)c2=O)cn1`, the “%Inh” value is 0%.
Still for that read-out and setting: as for `Nc1ncnc2c1ncn2-c1cccc(F)c1` [SKF-97560], the figure is 0%.
As to `Cc1cccc(-c2cc(-c3c[nH]nc3-c3ccccn3)ccn2)c1` [GW679395], the “%Inh” value was 0%.
On to `Cc1c(Cn2c(C)nn3c(=O)cc(N4CCO[C@H](C)C4)nc23)cccc1C(F)(F)F` [GSK2373690], for which the “%Inh” value stood at 0%.
Regarding `CCCNC(=O)Nc1ccc(Oc2ncnc3ccn(C)c23)cc1`, the “%Inh” value worked out at 0%.

The test system of a further assay is EPHA4. Conditions: concentration: 1 μM, replicates: in singlicate; n = 1.
Consider `COc1cc(Nc2nccc(N3CCC(NC(=O)C4COc5ccccc5O4)C3)n2)cc(OC)c1OC` (centres unmarked) [GSK1379761], for which the “%Inh” value is 2%.
`COc1cccc(-n2cnc3c(N)ncnc32)c1` [SKF-97416]: the “%Inh” value is 4%.
Same read-out and setting: the same measure for `CC(C)(C)c1ccc(C(=O)Nc2cn3cc(-c4ccccc4)ccc3n2)cc1`: 6%; for `COc1ccc(-c2coc3ccc(-c4nnc(SCc5cccc(C#N)c5)o4)cc23)cc1`: 25%; for `OCCCNc1nccc(-c2c(-c3cccc(C(F)(F)F)c3)nn3cc(C(F)(F)F)ccc23)n1` [GW630813]: 0%.
Consider `COC(=O)c1c(-c2ccccc2)c2cc(Br)ccc2c(=O)n1Cc1ccc(S(C)(=O)=O)cc1`, for which the “%Inh” value is 33%.
As to `Cc1cc(Nc2nc(-c3cccc(C)n3)nc3ccccc23)ccn1` [GW872411], the “%Inh” value is 0%.
Consider `Nc1ncnc2c1ncn2-c1ccc(Cl)cc1` [AH2635], for which the “%Inh” value is 0%.
`CN(C)c1cc(-c2ccc3c(N)n[nH]c3c2)nc(N)n1` [GSK2219329]: the “%Inh” value amounted to 8%.
Take `COc1ccc(-c2cc3c(C)nc(N)nc3n([C@H]3CC[C@H](OCCO)CC3)c2=O)cn1`: the “%Inh” value is given as 12%.
Turning to `O=C(NCc1cccs1)c1cc(C(=O)c2c(Cl)cccc2Cl)c[nH]1` [GW823670], the “%Inh” value was found to be 4%.
Consider `COc1cc2ncn(-c3cc(OCc4ccncc4Br)c(C(N)=O)s3)c2cc1OC` [GW854278], for which the “%Inh” value worked out at 0%.
Still for that read-out and setting: the same measure for `Cc1nnc(-c2ccc(C)c(-c3ccc(C(=O)O)cc3)c2)o1` [GW608005]: 18%; for `Cc1nc(N(C)[C@H]2CN(C(=O)CC#N)CC[C@H]2C)c2cc[nH]c2n1`: 20%.
As for `O=C1NC(=O)C(c2ccccc2)=C1Nc1cccc(O)c1` [SB-390534], the “%Inh” value amounted to 0%.
In the case of `COc1ccc(Nc2nccc(N3CCC(NS(=O)(=O)c4ccc(NC(C)=O)cc4)C3)n2)cc1` (centres unmarked) [GSK1379729], the “%Inh” value is given as 36%.
In the case of `COC(=O)c1c(-c2ccccc2)c2cc(Br)ccc2c(=O)n1Cc1ccc(NC(=O)CCC(=O)O)cc1`, the “%Inh” value is given as 12%.
On to `Cl.NS(=O)(=O)c1cccc(Nc2cc(-c3ccc(F)cc3)n[nH]2)c1` [GW824645], for which the “%Inh” value was 0%.
With `Fc1cccc(CSc2nnc(-c3ccc4c(c3)CCO4)o2)c1`, the “%Inh” value is 0%.
Take `Cl.c1ccc(Cn2cnc3cc(Nc4ncnc5ccccc45)ccc32)cc1` [GW272142]: the “%Inh” value is 12%.
With `CN1C(=O)C(Nc2cc(Cl)c(O)c(Cl)c2)=C(c2ccc(Cl)cc2)C1=O` [SB-404321], the “%Inh” value amounted to 0%.
Take `COc1cc(OC)cc(-c2cc3cnc(N)nc3nc2NC(=O)NC(C)(C)C)c1`: the “%Inh” value is listed as 0%.
For the compound `Nc1ncnc2c1ncn2-c1cccc2ccccc12` [SKF-97184], the “%Inh” value came out at 3%.
For `COc1cccc(C2=C(N(C)c3ccccc3)C(=O)NC2=O)c1` [SB-334865], the “%Inh” value is listed as 16%.
On the same count and under the same terms, as for `Cc1ccc(Oc2ccc(Nc3ncnc4cc[nH]c34)cc2C)cn1`, the figure is 22%.
Consider `CN1C(=O)C(Nc2ccccc2)=C(c2ccccc2)C1=O` [SB-300079], for which the “%Inh” value is recorded as 0%.
In the case of `CCc1nc(-c2cccc(C)c2)c(-c2ccncc2)s1`, the “%Inh” value is on record as 6%.
For the compound `Cc1cccc(-c2nc(Nc3ccc4c(cnn4C)c3)c3ccccc3n2)n1` [GW876731], the “%Inh” value is on record as 0%.
For `Nc1n[nH]c2nnc(-c3ccccc3)c(-c3ccccc3)c12` [GW554060], the “%Inh” value is 12%.
Regarding `CCS(=O)c1ccc(-c2coc3ccc(-c4nnc(C)o4)cc23)cc1` (centres unmarked), the “%Inh” value worked out at 0%.
On to `COc1ccc(CNC(=O)NC2CCN(c3ccnc(Nc4ccc(F)cc4)n3)C2)cc1` (centres unmarked) [GSK1379706], for which the “%Inh” value amounted to 8%.
Turning to `COc1ccc(-n2cnc3c(N)ncnc32)cc1` [SKF-97236], the “%Inh” value was found to be 0%.
Turning to `COc1ccc(-c2cc3c(C)nc(N)nc3n([C@H]3CC[C@H](O)CC3)c2=O)cn1`, the “%Inh” value stood at 0%.
For the compound `Nc1ncnc2c1ncn2-c1cccc(F)c1` [SKF-97560], the “%Inh” value is reported as 4%.
On the same count and under the same terms, the same measure for `Cc1cccc(-c2cc(-c3c[nH]nc3-c3ccccn3)ccn2)c1` [GW679395]: 22%; for `Cc1c(Cn2c(C)nn3c(=O)cc(N4CCO[C@H](C)C4)nc23)cccc1C(F)(F)F` [GSK2373690]: 3%; for `CCCNC(=O)Nc1ccc(Oc2ncnc3ccn(C)c23)cc1`: 3%.
